Measured values: ChEMBL document CHEMBL3433997, “St. Jude Leishmania screening dataset” (2016)

Target: Glucose transporter (Leishmania mexicana) (UniProt O61059)
Test: ST_JUDE_LEISH: Cytotoxicity at 2uM final concentration against transgenic Leishmania Mexicana promastigotes LmGT2 that are glucose transport deficient and complemented with the L. Mexicana glucose transporter 2. Activity is measured by DNA content using SYBR green in vitro
Type: functional

Row | Compound | inhibition [%]
1 | CCCC(CNCc1cccc(C)c1)CNc1cc(=O)c2ccccc2[nH]1 (stereo unspecified) | 11.9
2 | CCC(Cc1cnc2nc(N)nc(N)c2n1)c1ccc(C(=O)N[C@@H](CCC(=O)O)C(=O)O)cc1 (stereo partly specified) | 3.38
3 | Cc1cccc2c(C(=O)NC3CCN(Cc4ccccc4)CC3)cc(-c3cccnc3)nc12 | -0.31
4 | O=C(NC1CC1)c1cnc(N2CCC(Oc3ccc(Cl)cc3)CC2)c(Cl)c1 | 0.49
5 | COc1cc(N(C)Cc2cnc3nc(N)nc(N)c3n2)cc(OC)c1OC | 3.15
6 | Cc1cccc2nc(-c3ccc(-c4cccc(NC(=O)c5cncn5C)c4)cc3)[nH]c12 | 5.41
7 | Nc1nccc2ccc(-c3ccncc3)cc12 | 6.25
8 | Cc1nn(-c2ccccc2)c2sc(C(=O)N(CCCN(C)C)c3nc(-c4ccccc4)cs3)cc12 | 0.07
9 | CC(C)CCN1CCCN(Cc2ccc(C(=O)NCc3ccc(Cl)cc3)cc2)CC1 | -0.7
10 | CC(C)COc1ccc(C(O)C(CN2CCCCC2)c2ccccc2)cc1 (stereo unspecified) | 3.27
11 | CS(=O)(=O)NCCCNCc1ccc(-c2ccc(-c3nc4cc(C(F)(F)F)ccc4[nH]3)s2)cc1 | 1.6
12 | Cc1cccc2nc(-c3cccc(-c4cccc(CNC(C)C)c4)c3)[nH]c12 | 0.35
13 | Cc1cc(NCC2CCN(CC3CCCCC3)C2)nc(Nc2ccc(Cl)cc2)n1 (stereo unspecified) | 2.45
14 | c1ccc(CNCc2cccc(-c3cccc(-c4nc5ccccc5[nH]4)c3)c2)cc1 | 3.48
15 | CN1CCN(c2ccc3nccc(CCN4CCC(NCc5ccc6c(n5)NC(=O)CO6)CC4)c3n2)CC1 | -0.12
16 | Cc1cc(=O)c(-c2ccc(Oc3cccc(OC(F)(F)F)c3)cc2)c(C)[nH]1 | -1.14
